Test [1] can be described thus: inhibitors of Chlamydomonas gravitaxis, primary screen, whole organism, Chlamydomonas reinhardtii, WT vs cilia-less mutant, absorbance, 96-well (AID 463189).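 Further: 0% = wild type cc124 cells in DMSO and 100% = ciliumless bld1 mutant cells.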 To be noted: OD600 absorbance, 2 days, at 10 µM, stronger effect = higher value.
The nature of test [2]: inhibitors of E-selectin induction by TNFa, primary screen, imaging, HUVEC, immunofluorescence, MLSMR starter and 10KST1 sets (AID 487;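 active means visually confirmed hit in the image check and inhibition above 20%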;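 on inhibition: signal is fraction of cell area covered by stained E-selectin grains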;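 on nuclei count: 100% = median nuclei count of all wells on the same plate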). To be noted: HUVEC TNFalpha-induced E-selectin immunofluorescence imaging, at 2 µM; inhibition: stronger effect = higher value; nuclei count: measured here: cell number, toxicity.
Test [3] can be described thus: DUSP6 inhibitors restoring Erk phosphorylation by chemical complementation, primary imaging in DUSP6-transfected HeLa (AID 609;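 active means compounds giving at least 50% inhibition in the cell-based MKP-3 phosphatase rescue imaging test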;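 on inhibition: phospho-Erk level distribution per well compared with pooled transfected vehicle control wells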). To be noted: HeLa MKP-3 transfected, phospho-Erk imaging KS statistic, at 10 µM.
In test [4] the target is Dual specificity protein phosphatase 6 (Homo sapiens) (UniProt Q16828). The test is described as above. To be noted: HeLa MKP-3 transfected, phospho-Erk imaging KS statistic, at 10 µM, stronger effect = higher value.
Test [5] concerns the target Voltage-gated potassium channel subunit beta-2 (Rattus norvegicus) (UniProt P62483). As to the kind of experiment: KvBeta enzyme negative modulators, primary screen, biochemical, NADPH fluorescence (AID 622;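 active means fluorescence slope higher than the sample average by over 3 SD, cut at about -0.22 in these data, passing the limit was not always enough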;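 further: slope of raw intensity against log time taken from 70 to 1610 s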). To be noted: recombinant KvBeta, 4-cyanobenzaldehyde reduction, at 10 µM, stronger effect = higher value.
The target is the same in test [6]. As to the kind of experiment: KvBeta positive modulators, primary screen, biochemical, NADPH fluorescence (AID 623;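 active means NADPH fluorescence slope more negative than the mean of all samples by about 3 SD, 99.7% confidence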;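 further: fluorescence intensity change per second fitted from 20 to 320 s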). To be noted: Recombinant KvBeta, NADPH fluorescence decrease slope, 10 min; at 10 µM; stronger effect = lower value.
For test [7], the target named is Muscarinic acetylcholine receptor M4 (Homo sapiens) (UniProt P08173). Kind of test: compounds altering M4/GIRK thallium flux, either direction, primary screen, M4 allosteric agonist project, cell-based, HEK293 M4/GIRK, BTC-AM (AID 625;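 active means fluorescence slope after compound addition differing from the mean of all tested samples at 99.7% confidence, mostly higher but some lower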;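 further: thallium influx through GIRK channels coupled to M4 in HEK293 cells with BTC-AM dye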). To be noted: at 10 µM, actives lie on both sides.
The nature of test [8]: inhibitors of larval lipid processing in zebrafish, primary screen, whole organism, PED6 fluorescence, gall bladder and intestine (AID 686;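 active means a full or partial loss of lipid-probe fluorescence in the fish gall bladder, intestine or both, judged by eye; inactive means no fluorescence loss, or compound toxic to the fish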;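 further: larvae 5 to 7 days old with five fish per well; signal comes from phospholipase A2 cleavage of quenched PED6 carried via bile; overnight exposure to compound and PED6 before scoring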). To be noted: Zebrafish larvae PED6 lipid processing, fluorescence scoring.
A short description of test [9]: inhibitors of mutant huntingtin aggregation, primary screen, imaging, exon1htt(103Q)mCFP cells, high-content imaging (AID 483;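 active means visual image review flags a hit and inhibition of aggregation exceeds 20%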;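 further: compound exposure lasted 3 days before fixation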;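 on nuclei count: percent of the per-plate median nuclei count of sample wells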). To be noted: exon1htt(103Q)mCFP cell line, aggregate imaging, at 2 µM; inhibition of aggregation: stronger effect = higher value; nuclei count: measured here: cell count, toxicity.
Test [10] deals with Alpha-2C adrenergic receptor (Homo sapiens) (UniProt P18825). Kind of test: modulators of alpha2C/GIRK thallium flux, primary screen, cell-based, HEK293 alpha2C/GIRK1/2 (AID 624;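 active means fluorescence slope after compound addition differing from the mean of all screened samples at 99.7% confidence, in either direction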;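 further: slope of fluorescence ratio to pre-addition baseline per second over 15 to 24 s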). To be noted: thallium flux BTC fluorescence, at 10 µM, actives lie on both sides.
Test [11] can be described thus: inhibitors of Sendai virus-induced IRF3 signaling, primary screen, TLR/RLR signaling modifier project, cell-based, Sendai virus stimulus, luciferase, 10K MLSCN set (AID 602276;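 active means inhibition at or above 50% at 10 µM; inactive means inhibition below 50%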;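 further: firefly luciferase from ISG56 promoter only with Renilla not read in this screen; 0% = Sendai virus plus DMSO and 100% = medium plus DMSO without virus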). To be noted: HEK293 RL24 IRF3 luciferase reporter, at 10 µM, stronger effect = higher value. (Reporter assays use an easily measured gene product as a stand-in for the process of interest.)
A short description of test [12]: inhibitors of poly I:C-induced TLR3 signaling, primary screen, cell-based, poly I:C stimulus, luciferase, 10K MLSCN set (AID 602277;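 active means inhibition of the reporter signal at or above 50%; inactive means inhibition below 50%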). To be noted: HEK293-TLR3 RL24 IRF3 luciferase reporter, at 10 µM, stronger effect = higher value.
Setting [13] is: measured here: cell density z-score.
Setting [14] is: measured here: nuclear c-Myc green intensity z-score.
The mark [15] stands for this setting: measured here: nuclear pErk red intensity z-score, stronger effect = higher value.

“And” between values parts separate entries of the source, which are not always exact repeats. Equal values may be shown once. The source made the active and inactive calls.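 How the source made its calls, unless noted: active means inhibition at or above 50% relative to wild type and mutant plate controls; inactive means inhibition below 50%.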

As a reminder, the inhibition is the drop in the measured response relative to a control, in per cent.

Chain of Muscarinic acetylcholine receptor M4 (Homo sapiens) (P08173 whole entry, looked up): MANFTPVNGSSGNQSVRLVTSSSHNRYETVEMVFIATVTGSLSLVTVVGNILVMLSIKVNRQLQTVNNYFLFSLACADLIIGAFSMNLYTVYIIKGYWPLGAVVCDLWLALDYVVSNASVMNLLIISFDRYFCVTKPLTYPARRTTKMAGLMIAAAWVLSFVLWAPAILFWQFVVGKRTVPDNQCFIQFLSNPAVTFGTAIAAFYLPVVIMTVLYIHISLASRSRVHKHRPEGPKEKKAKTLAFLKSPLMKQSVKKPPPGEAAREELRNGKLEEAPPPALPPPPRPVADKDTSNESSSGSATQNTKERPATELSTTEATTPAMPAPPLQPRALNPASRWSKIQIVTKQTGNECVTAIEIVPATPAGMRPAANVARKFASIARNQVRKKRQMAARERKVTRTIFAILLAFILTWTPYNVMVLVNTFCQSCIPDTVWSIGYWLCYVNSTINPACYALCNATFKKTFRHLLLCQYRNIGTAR
Chain of Dual specificity protein phosphatase 6 (Homo sapiens) (Q16828 whole entry, looked up): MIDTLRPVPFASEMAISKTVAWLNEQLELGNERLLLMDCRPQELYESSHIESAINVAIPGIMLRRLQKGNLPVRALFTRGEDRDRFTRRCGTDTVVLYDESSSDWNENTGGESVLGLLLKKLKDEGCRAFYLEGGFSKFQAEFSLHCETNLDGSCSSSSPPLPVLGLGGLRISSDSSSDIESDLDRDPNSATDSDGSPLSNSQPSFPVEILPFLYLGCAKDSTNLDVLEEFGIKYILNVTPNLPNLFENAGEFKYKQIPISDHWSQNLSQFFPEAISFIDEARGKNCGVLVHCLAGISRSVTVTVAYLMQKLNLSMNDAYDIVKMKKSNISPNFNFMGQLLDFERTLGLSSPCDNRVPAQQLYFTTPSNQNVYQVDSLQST
Chain of Alpha-2C adrenergic receptor (Homo sapiens) (P18825 whole entry, looked up): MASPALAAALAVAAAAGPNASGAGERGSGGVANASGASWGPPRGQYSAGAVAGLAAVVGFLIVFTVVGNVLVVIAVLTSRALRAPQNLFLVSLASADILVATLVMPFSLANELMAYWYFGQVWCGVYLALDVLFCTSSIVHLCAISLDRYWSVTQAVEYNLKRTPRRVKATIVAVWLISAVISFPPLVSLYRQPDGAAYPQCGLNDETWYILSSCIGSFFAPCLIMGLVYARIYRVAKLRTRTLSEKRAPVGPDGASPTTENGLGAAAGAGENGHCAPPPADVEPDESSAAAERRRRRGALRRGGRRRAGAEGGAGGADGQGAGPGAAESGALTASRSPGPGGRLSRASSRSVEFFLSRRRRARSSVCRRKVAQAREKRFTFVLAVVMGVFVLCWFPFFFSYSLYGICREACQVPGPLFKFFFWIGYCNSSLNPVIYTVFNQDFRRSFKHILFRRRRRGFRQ
Chain of Voltage-gated potassium channel subunit beta-2 (Rattus norvegicus) (P62483 whole entry, looked up): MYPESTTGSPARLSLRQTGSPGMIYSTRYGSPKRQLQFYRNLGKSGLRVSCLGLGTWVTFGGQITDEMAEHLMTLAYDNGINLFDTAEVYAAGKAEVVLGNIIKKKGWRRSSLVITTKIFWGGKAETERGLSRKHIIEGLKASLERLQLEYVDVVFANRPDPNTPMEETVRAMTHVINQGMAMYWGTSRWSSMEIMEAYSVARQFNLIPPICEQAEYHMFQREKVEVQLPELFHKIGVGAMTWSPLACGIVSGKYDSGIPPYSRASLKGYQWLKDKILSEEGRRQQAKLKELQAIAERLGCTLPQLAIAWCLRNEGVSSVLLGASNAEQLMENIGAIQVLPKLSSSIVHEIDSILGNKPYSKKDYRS

With `C[Se]C[C@H](N)C(=O)O`, the inhibition in [1] is 1.72% (inactive).

As for `CC(=O)CC(C)(C)n1c[n+](C)nn1`, the inhibition was -59% (inactive) in test [2], -5.89% (inactive) in test [4] and -0.884% (inactive) in [1]. Also, the nuclei count in test [2] was 155%. The z-score was 0.619 in test [3] (setting [13]), -0.892 in test [3] (setting [14]) and -1.39 in test [3] (setting [15]). For the same molecule, the fluorescence slope in test [5] is -0.383 (inactive); in test [7], 0.00569 (inactive). The NADPH fluorescence slope in test [6] was -5.6e-05 (inactive). Further, the call in test [8] was inactive.

`COc1ccc(Cc2nccc3cc(OC)c(OC)cc23)cc1OC`: in test [9], the inhibition of aggregation is -8.7% (inactive). Besides, the figures for the nuclei count in test [9] and in [2] were 110% and 140%, respectively. In addition, the inhibition in test [2] was -204% (inactive); in test [4] it was 9.37% (inactive); in test [1] it was -20% (inactive) and 8.29% (inactive); in test [11], -5.8% (inactive); in [12] it was -3.94% (inactive). The z-score in test [3] (setting [13]) was 1.76; in [3] (setting [14]) it was -0.33; in [3] (setting [15]), -0.255. For the same molecule, the fluorescence slope in test [5] was -0.442 (inactive). Further, the NADPH fluorescence slope in [6] is -7e-05 (inactive). For the same molecule, in [10], the slope is 0.00447 (inactive). Besides, the outcome in [8] is “inactive; toxic”.

As to `CCCN1CCc2cccc3c2[C@H]1Cc1ccc(O)c(O)c1-3`, in [1], the inhibition is 0.62% (inactive).

For the molecule `CNCCc1c[nH]c2ccc(O)cc12`, the inhibition in test [1] is 8.6% (inactive).

For `CC[C@@H]1C(=O)OC[C@@H]1Cc1cncn1C`, the inhibition of aggregation in test [9] is 8.3% (inactive) and -13.2% (inactive). In addition, the nuclei count in test [9] is 112% and 101%; in test [2], 122% and 127%. The inhibition in test [2] is -46.3% (inactive) and -64.9% (inactive); in test [4] it was 11.3% [cells stimulated with TPA for 15 min] (inactive) and 10.2% [cells stimulated with TPA for 15 min] (inactive); in [11], 18.4% (inactive) and -3.13% (inactive); in [12], 19% (inactive) and 27% (inactive). Moreover, the z-score in test [3] (measured here: cell density z-score, cells stimulated with TPA for 15 min) is 0.654 and -2.12; in [3] (measured here: nuclear c-Myc green intensity z-score, cells stimulated with TPA for 15 min) it was -1.14 and -0.253; in test [3] (measured here: nuclear pErk red intensity z-score, stronger effect = higher value, cells stimulated with TPA for 15 min), 0.525 and 1.62. Moreover, the fluorescence slope in test [5] was -0.572 (inactive) and -0.488 (inactive). Besides, in test [6], the NADPH fluorescence slope is 7.3e-06 (inactive) and -6e-05 (inactive). In test [8], the outcome was “inactive [screened at 20 µM (by protocol)]”.

For the molecule `Cn1c(O)c(C(=O)c2ccccc2Cl)c(=O)n(C)c1=O`, the inhibition in [2] was 35.3% (inactive); in [4], 5.57% (inactive); in [1], 9.5% (inactive). Besides, in test [2], the nuclei count is 79.3%. The z-score in test [3] (setting [13]) was -0.324; in [3] (setting [14]), 0.445; in test [3] (setting [15]), 0.96. Besides, the fluorescence slope in test [5] is -0.47 (inactive); in [7] it was 0.00543 (inactive). For the same molecule, in test [6], the NADPH fluorescence slope is -3.4e-05 (inactive). In addition, the molecule was called inactive in [8].

As to `NCCc1c[nH]c2ccc(O)cc12`, in test [1], the inhibition was -4.38% (inactive).

With `CC(N)Cc1c[nH]c2ccc(O)cc12` (stereo not given), in test [1], the inhibition was 7.26% (inactive).

As to `CN1C[C@@H](CS(=O)(=O)N(C)C)C[C@@H]2c3cccc4c3c(cn4C)C[C@H]21`, the inhibition in test [1] is 4.5% (inactive).

Take `CC(C)(C)c1cc(C=C(C#N)C#N)cc(C(C)(C)C)c1O`: in test [1], the inhibition was 1.13% (inactive).

Regarding `CCCN1CCC[C@@H]2Cc3[nH]ncc3C[C@H]21`, in test [1], the inhibition is 1.82% (inactive) and 2.66% (inactive).

On to `C[C@@H]1O[C@@H](O[C@H]2C[C@@H](O)[C@]3(CO)[C@H]4[C@H](O)C[C@]5(C)[C@@H](C6=CC(=O)OC6)CC[C@]5(O)[C@@H]4CC[C@]3(O)C2)[C@H](O)[C@H](O)[C@H]1O`, for which, in test [1], the inhibition was 6.79% (inactive).

In the case of `O=P(c1ccccc1)(c1ccccc1)N1CCCCC1`, the figures for the inhibition in [2], in test [4] and in [1] were -13.6% (inactive), 18.9% (inactive) and -7.33% (inactive), respectively. In [2], this molecule displayed a nuclei count of 99.1%. Moreover, the z-score is -0.682 in test [3] (setting [13]), -0.604 in test [3] (setting [14]) and -1.11 in test [3] (setting [15]). Moreover, the fluorescence slope in test [5] is -0.396 (inactive); in test [7] it was 0.00417 (inactive). The NADPH fluorescence slope in test [6] is 1.4e-05 (inactive). Besides, the outcome in test [8] was inactive.

Consider `C[N+]1(C)[C@@H]2CC[C@H]1CC(OC(=O)C(CO)c1ccccc1)C2` (stereo not given in full), for which the inhibition of aggregation in test [9] is -2.8% (inactive). Moreover, the nuclei count in test [9] is 112%; in test [2] it was 123% and 124%. In addition, the inhibition was -82.3% (inactive) and -114% (inactive) in [2]; 1.48% (inactive) and 15.3% (inactive) in test [4]; 30.8% (inactive) and -7.87% (inactive) in test [1]; 13.4% (inactive) and 12.2% (inactive) in [11]; 35.7% (inactive) and 30.4% (inactive) in [12]. The z-score in [3] (setting [13]) is -1.12 and 0.779; in test [3] (setting [14]), 0.388 and 0.223; in test [3] (setting [15]) it was -0.779 and -1.81. For the same molecule, in test [5], the fluorescence slope was -0.509 (inactive) and -0.518 (inactive). Besides, the NADPH fluorescence slope in test [6] was -2.9e-05 (inactive) and -4.5e-05 (inactive). Further, in [10], the slope is 0.005 (inactive) and 0.00423 (inactive). Also, the outcome in test [8] was inactive.

These data come from PubChem BioAssay.
